Values without a mark were called inactive.
biological target: T1, BAP1 (UniProt Q92560); assay: log2 ratio of Biotin-Ahx-Ub-VS probe labelling (fragment/DMSO); higher = less target engagement (more negative = stronger competition), active = hit call of the paper (q ≤ 0.05, log2 ratio ≤ -1); conditions: compound concentration: 200 uM; treatment time: 3 h
T1 sequence (whole entry): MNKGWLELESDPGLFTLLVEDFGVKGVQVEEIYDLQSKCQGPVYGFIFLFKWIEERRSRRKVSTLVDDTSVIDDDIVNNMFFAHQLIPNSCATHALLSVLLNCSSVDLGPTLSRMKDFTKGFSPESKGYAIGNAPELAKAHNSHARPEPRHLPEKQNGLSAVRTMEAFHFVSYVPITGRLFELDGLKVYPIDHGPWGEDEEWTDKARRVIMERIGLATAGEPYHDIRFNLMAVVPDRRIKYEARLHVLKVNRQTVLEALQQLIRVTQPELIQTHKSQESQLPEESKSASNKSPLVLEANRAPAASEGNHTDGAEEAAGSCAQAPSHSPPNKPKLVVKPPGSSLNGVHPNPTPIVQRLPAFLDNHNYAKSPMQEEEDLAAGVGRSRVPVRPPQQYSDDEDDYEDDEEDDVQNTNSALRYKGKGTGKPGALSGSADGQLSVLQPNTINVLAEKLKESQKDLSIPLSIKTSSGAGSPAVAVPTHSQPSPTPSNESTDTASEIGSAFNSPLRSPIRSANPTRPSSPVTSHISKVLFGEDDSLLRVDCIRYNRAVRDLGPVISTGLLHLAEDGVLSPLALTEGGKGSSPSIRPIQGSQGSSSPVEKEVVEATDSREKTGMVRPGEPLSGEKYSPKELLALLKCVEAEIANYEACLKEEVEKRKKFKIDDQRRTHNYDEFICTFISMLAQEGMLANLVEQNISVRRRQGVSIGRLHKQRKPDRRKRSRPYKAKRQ
How it was run: (§1)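 Labelled DUBs from HEK293T lysate were NeutrAvidin-enriched, digested with LysC and trypsin, and run by diaPASEF LC-MS/MS. Before that, each 495 µg sample in Tris/CHAPS/IGEPAL buffer with protease inhibitors was treated in triplicate with fragment at 200 µM or vehicle for 3 h, then with Biotin-Ahx-Ub-VS at 0.5 µM final for 1 h. Values are average log2 ratios of fragment over vehicle by unpaired t-test, based on global-median-normalised Spectronaut label-free quantities from proteins with ≥2 unique peptides.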

Structure (SMILES) | log2 ratio of Biotin-Ahx-Ub-VS probe labelling
Cc1ccc(CN(C)C(=O)CCl)o1 | -0.4
O=C(CCl)N1CCC[C@@H]1c1ccon1 | -2.4 (active)
COCC1C=CCCN1C(=O)CCl (stereo not given) | -0.527
Cl.Cn1c(CNC(=O)CCl)nc2cccnc21 | -1.32 (active)
Cc1cccc(C)c1NC(=O)CCl | -3.62 (active)
O=C(CCl)N1CCCC1c1ccsc1 (stereo not given) | -3.75 (active)
NC(=O)C1CCCCN1C(=O)CCl (stereo not given) | -0.748
Cc1cnc2[nH]cc(CCNC(=O)CCl)c2c1 | -1 (active)
Cc1ccc(CNC(=O)CCl)nc1C.Cl | -1.57 (active)
O=C(CCl)N1CCN2C(=O)CCC2C1 (stereo not given) | -0.591
O=C(CCl)N1CCOCCC1c1ccccc1 (stereo not given) | -0.446
O=C(CCl)N1CCc2[nH]c3ccccc3c2C1 | -0.875
CN(CCC(O)c1ccc(Br)cc1)C(=O)CCl (stereo not given) | -2.04 (active)
CC(NC(=O)CCl)c1cnn(C2CC2)c1 (stereo not given) | -2.22 (active)
CCN(C(=O)CCl)C1CCS(=O)(=O)C1 (stereo not given) | -0.0461
COc1ccc(-c2csc(NC(=O)CCl)n2)cc1 | -2.94 (active)
Cc1noc(N2CCN(C(=O)CCl)CC2)n1.Cl | -0.867
O=C(CCl)N1CCCCCC1c1ncon1 (stereo not given) | -0.409

Structure (SMILES) | log2 ratio of Biotin-Ahx-Ub-VS probe labelling
O=C(CCl)N1CCc2sccc2C1 | -0.988
O=C(CCl)Nc1ccc2c(c1)OC(F)(F)O2 | -1.92 (active)
O=C(CCl)N(C1CCCC1)C1CCS(=O)(=O)C1 (stereo not given) | -0.0673
O=C(CCl)N1CCCC2CCCCC21 (stereo not given) | -0.281
O=C(CCl)Nc1cccc(NC(=O)c2ccccc2)c1 | -3.32 (active)
O=C(CCl)N1CCOCC1C1CC1 (stereo not given) | -0.299
Cl.O=C(CCl)N1CCCC(c2ncc[nH]2)C1 (stereo not given) | -0.246
O=C(CCl)N1CC=C(c2c[nH]c3ccccc23)CC1 | -1.95 (active)
Cl.O=C(CCl)N1CCC(Cc2nccs2)C1 (stereo not given) | -0.428
O=C(CCl)Nc1ccccc1C(F)(F)F | -2.61 (active)
Cc1ccc(C)c(Oc2ccc(CNC(=O)CCl)cn2)c1.Cl | -3.94 (active)
CC(=O)Nc1ccc(NC(=O)CCl)cc1 | -3.42 (active)
O=C(CCl)N1CCC2(CCC(O)CC2)CC1 | -0.626
Cc1conc1C1CN(C(=O)CCl)C1 | -1.76 (active)
COc1ccccc1C(C)NC(=O)CCl (stereo not given) | -2.35 (active)
Cc1ccc(-c2nnc(C)[nH]2)c(NC(=O)CCl)c1 | -4.24 (active)
CS(=O)(=O)c1ccc(CNC(=O)CCl)cc1 | -3.17 (active)

biological target: EIF3F (UniProt O00303); assay: as above; conditions: compound concentration: 200 uM; treatment time: 3 h
How it was run: as §1

Sequence of EIF3F (O00303 whole entry): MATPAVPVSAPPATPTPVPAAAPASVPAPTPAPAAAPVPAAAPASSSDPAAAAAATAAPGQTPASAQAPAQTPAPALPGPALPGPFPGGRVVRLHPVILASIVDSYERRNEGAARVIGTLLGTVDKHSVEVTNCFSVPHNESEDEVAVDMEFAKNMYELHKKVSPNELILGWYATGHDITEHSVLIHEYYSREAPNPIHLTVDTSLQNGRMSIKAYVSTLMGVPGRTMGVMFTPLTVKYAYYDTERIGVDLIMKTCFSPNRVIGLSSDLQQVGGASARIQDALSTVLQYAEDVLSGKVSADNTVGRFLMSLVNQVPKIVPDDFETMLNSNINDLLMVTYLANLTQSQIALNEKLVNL

Structure (SMILES) | log2 ratio of Biotin-Ahx-Ub-VS probe labelling
Cc1ccc(CN(C)C(=O)CCl)o1 | -0.0182
O=C(CCl)N1CCC[C@@H]1c1ccon1 | -0.585
COCC1C=CCCN1C(=O)CCl (stereo not given) | -0.011
Cl.Cn1c(CNC(=O)CCl)nc2cccnc21 | -0.0906
Cc1cccc(C)c1NC(=O)CCl | -0.276
O=C(CCl)N1CCCC1c1ccsc1 (stereo not given) | 0.0507
NC(=O)C1CCCCN1C(=O)CCl (stereo not given) | 0.103
Cc1cnc2[nH]cc(CCNC(=O)CCl)c2c1 | -0.228
Cc1ccc(CNC(=O)CCl)nc1C.Cl | -0.526
O=C(CCl)N1CCN2C(=O)CCC2C1 (stereo not given) | 0.0885
O=C(CCl)N1CCOCCC1c1ccccc1 (stereo not given) | -0.267
O=C(CCl)N1CCc2[nH]c3ccccc3c2C1 | -0.00281
CN(CCC(O)c1ccc(Br)cc1)C(=O)CCl (stereo not given) | -0.372
CC(NC(=O)CCl)c1cnn(C2CC2)c1 (stereo not given) | -0.625
CCN(C(=O)CCl)C1CCS(=O)(=O)C1 (stereo not given) | -0.357
COc1ccc(-c2csc(NC(=O)CCl)n2)cc1 | -0.0557
Cc1noc(N2CCN(C(=O)CCl)CC2)n1.Cl | 0.106
O=C(CCl)N1CCCCCC1c1ncon1 (stereo not given) | 0.0211

Structure (SMILES) | log2 ratio of Biotin-Ahx-Ub-VS probe labelling
O=C(CCl)N1CCc2sccc2C1 | -0.211
O=C(CCl)Nc1ccc2c(c1)OC(F)(F)O2 | -0.0462
O=C(CCl)N(C1CCCC1)C1CCS(=O)(=O)C1 (stereo not given) | -0.335
O=C(CCl)N1CCCC2CCCCC21 (stereo not given) | -0.196
O=C(CCl)Nc1cccc(NC(=O)c2ccccc2)c1 | -0.291
O=C(CCl)N1CCOCC1C1CC1 (stereo not given) | -0.527
Cl.O=C(CCl)N1CCCC(c2ncc[nH]2)C1 (stereo not given) | -0.0106
O=C(CCl)N1CC=C(c2c[nH]c3ccccc23)CC1 | -0.308
Cl.O=C(CCl)N1CCC(Cc2nccs2)C1 (stereo not given) | -0.176
O=C(CCl)Nc1ccccc1C(F)(F)F | -0.519
Cc1ccc(C)c(Oc2ccc(CNC(=O)CCl)cn2)c1.Cl | -0.169
CC(=O)Nc1ccc(NC(=O)CCl)cc1 | -0.081
O=C(CCl)N1CCC2(CCC(O)CC2)CC1 | -0.321
Cc1conc1C1CN(C(=O)CCl)C1 | -0.671
COc1ccccc1C(C)NC(=O)CCl (stereo not given) | -0.185
Cc1ccc(-c2nnc(C)[nH]2)c(NC(=O)CCl)c1 | -0.316
CS(=O)(=O)c1ccc(CNC(=O)CCl)cc1 | -0.177

Reference: the supplement of paper PMC11732987, “Enantioselective OTUD7B fragment discovery through chemoproteomics screening and high-throughput optimisation” (Communications Chemistry, 2025)
